The full ranking holds about 33,000 sequences; the median of “E-score (-0.5 to 0.5)” is about -0.056, and the highest 2% start at about 0.38. This is one part of a sample in which the highest values are shown more often than they occur.
molecular target: Stb4 (UniProt P50104); experiment: PBM E-score (8-mer binding enrichment) (E-score (-0.5 to 0.5)); higher = stronger / more preferred TF binding; details: protein concentration: 200 nM; construct: GST-DNA-binding domain
Procedure: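 Universal 'all 10-mer' protein binding microarrays (Agilent AMADID 015681) probed with GST-tagged S. cerevisiae TFs (full-length or DBD) made by in vitro transcription/translation (PURExpress), about 100-200 nM. Bound TF was detected with fluorescent anti-GST. Each ungapped 8-mer (which stands for itself and its reverse complement) is scored by the PBM enrichment score (E-score), a modified Wilcoxon-Mann-Whitney statistic from -0.5 to +0.5, computed with the Universal PBM Analysis Suite. Scale: above 0.35 generally sequence-specific binding.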

Sequence of UniProt P50104 (P50104 whole entry, the tested form may be a part): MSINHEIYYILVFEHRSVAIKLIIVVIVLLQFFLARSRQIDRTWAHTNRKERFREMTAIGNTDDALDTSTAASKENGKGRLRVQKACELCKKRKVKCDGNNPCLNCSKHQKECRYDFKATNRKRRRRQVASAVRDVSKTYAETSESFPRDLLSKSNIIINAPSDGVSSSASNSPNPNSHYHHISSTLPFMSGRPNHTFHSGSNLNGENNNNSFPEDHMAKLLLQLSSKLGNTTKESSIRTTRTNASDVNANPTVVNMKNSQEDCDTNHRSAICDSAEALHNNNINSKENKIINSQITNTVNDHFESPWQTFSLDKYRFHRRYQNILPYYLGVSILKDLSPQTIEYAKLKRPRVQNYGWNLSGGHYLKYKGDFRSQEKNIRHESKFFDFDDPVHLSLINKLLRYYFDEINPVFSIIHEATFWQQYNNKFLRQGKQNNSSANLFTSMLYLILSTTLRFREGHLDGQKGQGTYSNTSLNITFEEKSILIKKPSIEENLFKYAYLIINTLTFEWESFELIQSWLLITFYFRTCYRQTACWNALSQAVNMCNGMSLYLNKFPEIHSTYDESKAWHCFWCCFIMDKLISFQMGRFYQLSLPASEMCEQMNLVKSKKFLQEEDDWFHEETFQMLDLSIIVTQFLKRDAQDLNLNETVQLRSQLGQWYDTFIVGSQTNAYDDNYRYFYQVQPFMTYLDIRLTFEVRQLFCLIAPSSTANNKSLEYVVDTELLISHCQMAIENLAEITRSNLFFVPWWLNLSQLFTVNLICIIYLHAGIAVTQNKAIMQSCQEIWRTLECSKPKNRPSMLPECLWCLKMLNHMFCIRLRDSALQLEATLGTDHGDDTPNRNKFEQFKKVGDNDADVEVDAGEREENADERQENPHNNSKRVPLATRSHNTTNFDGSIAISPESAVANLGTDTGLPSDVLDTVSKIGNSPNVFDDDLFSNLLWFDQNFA

Row | Sequence | PBM E-score
1 | CCACCGCG | -0.00158
2 | GAGGAGTA | -0.00803
3 | CGGCGATA | 0.277
4 | GCGGAACC | 0.284
5 | CTCCGAAC | 0.427
6 | AGCCGATG | 0.321
7 | AGCTTCGG | 0.395
8 | ATCGGCCG | 0.305
9 | CACAGCTC | -0.18
10 | GAAACGTC | 0.0218
11 | GCCTAGAC | -0.139
12 | AGAATAAA | -0.194
13 | ATGCCGAC | 0.333
14 | GTGCCAGA | -0.31
15 | TGCCGACA | 0.359
16 | AATCCGAA | 0.42
17 | CGCGCCTA | 0.0819
18 | CTGCAAAG | -0.28
19 | CTAGCCGA | 0.455
20 | ATGGGCTA | -0.084
21 | CCTTTGTC | -0.141
22 | AATATTCC | 0.347
23 | GCGAAAAC | -0.154
24 | ACGATTGG | -0.176
25 | ATCTATGG | -0.184

Row | Sequence | PBM E-score
26 | ACCTTCGT | -0.0808
27 | GTCAGGAC | -0.21
28 | GCGGATAC | 0.367
29 | TGGAACAA | -0.2
30 | GTTCTCGA | -0.166
31 | CCGCAGTC | 0.112
32 | CCATGCGG | -0.0615
33 | CACCCGGA | 0.358
34 | AATCAATA | -0.0212
35 | GGTTTTTA | -0.0968
36 | CGCTTCCA | -0.0326
37 | AGGATGTC | -0.0723
38 | CACGGAAC | 0.352
39 | AGTATCGA | -0.072
40 | AGTTCGGC | 0.357
41 | GTCAGACA | -0.0277
42 | CTGGACGC | -0.278
43 | GTCATTTA | -0.171
44 | GATGCCGA | 0.411
45 | AGGGCCCG | 0.205
46 | ACATCAAA | -0.0159
47 | CCCCGAAC | 0.338
48 | AACTGAAA | -0.121
49 | AGATCGAT | -0.16
50 | CCCATTAC | -0.104

Row | Sequence | PBM E-score
51 | GGAGAGAA | 0.0164
52 | ATCCGAAT | 0.48
53 | CGAGCCAA | 0.00699
54 | TCGGAAAA | 0.451
55 | GCTCGGAA | 0.482
56 | ACTCTCCT | -0.272
57 | GCGGGAGA | 0.227
58 | AACTTCCG | 0.451
59 | CTATTGCA | -0.0693
60 | AGGAACTG | -0.148
61 | AATCCTTA | -0.0563
62 | AGATGAGA | -0.103
63 | GTCCATTA | -0.172
64 | CCGAACAC | 0.372
65 | AAGGCGGG | -0.0393
66 | CATCGGAA | 0.435
67 | GACGAGGC | -0.0506
68 | ACTGCCCG | 0.123
69 | GGACGGCC | -0.028
70 | ACCCTCGC | -0.131
71 | CAATAGGG | -0.163
72 | ATATCCTA | -0.0944
73 | GCGAGGCC | -0.243
74 | CGGATACG | 0.409
75 | AGTTCCGG | 0.419

Row | Sequence | PBM E-score
76 | ACCCTCGA | -0.165
77 | CGAGATAG | 0.00411
78 | CGTGTTTA | -0.00808
79 | CCTCCGCG | 0.159
80 | AGTCGGAG | 0.226
81 | CTCCTGGC | -0.113
82 | TAGCCAAA | 0.0424
83 | CCCGGAAG | 0.417
84 | CACCCTCG | 0.0812
85 | ATGCTCGA | -0.139
86 | ATCCTGCG | -0.117
87 | CCTACAAG | -0.104
88 | AGCGGAAT | 0.141
89 | ACTCCGAG | 0.395
90 | CTTCGGCA | 0.443
91 | CCTCGGCG | 0.411
92 | GACTAGCA | -0.114
93 | CTTCCGCA | 0.331
94 | ATTAACCC | 0.212
95 | GTCGAGAC | 0.0445
96 | CACTAAAC | -0.0976
97 | GATTGACC | 0.0279
98 | AGAGACCC | -0.0488
99 | GCCTACCC | 0.0606
100 | CAGGAAGG | -0.208

Row | Sequence | PBM E-score
101 | TACTCAAA | -0.108
102 | AGCTGGAT | -0.0862
103 | CGTTCGGA | 0.465
104 | AGATTTAG | -0.0774
105 | CGGAACAA | 0.444
106 | AGGAAAGC | -0.0848
107 | ATAGCCGA | 0.442
108 | GCTCCCGA | 0.41
109 | GGTGCCGA | 0.402
110 | CATTCTCA | 0.0317
111 | GCCGAGAC | 0.392
112 | CCGGTCCA | 0.0504
113 | CGACCCGC | 0.173
114 | GACGGGTA | 0.267
115 | ATCGCATG | -0.117
116 | AGGCTCGG | 0.432
117 | CGGTCGTA | 0.128
118 | CAGAGCCG | 0.237
119 | TAGGATCA | -0.0704
120 | GTGTCGGA | 0.395
121 | TATCGGAA | 0.431
122 | GCGAGTGA | -0.0567
123 | GTCCTGAA | -0.197
124 | GGTAGACC | 0.143
125 | ATGTCGTA | -0.29

Row | Sequence | PBM E-score
126 | CGCCTTTC | -0.0815
127 | CCTAACAA | -0.248
128 | CCGGAATA | 0.347
129 | CATCCGCA | 0.314
130 | CAATGTAA | 0.112
131 | AAGGGGTC | -0.176
132 | GAAAAGTC | -0.011
133 | CATTTCCA | -0.196
134 | GGATCGGA | 0.402
135 | TCAGATCA | -0.235
136 | CAACATCC | 0.213
137 | CAGGAAAA | -0.0586
138 | GGTTCCCA | -0.0962
139 | ACCTCTAC | -0.0322
140 | AAGGCCTA | -0.225
141 | TAGGAAGA | -0.21
142 | CGGATGTA | 0.443
143 | CTTCGGGA | 0.439
144 | AAGTTCGG | 0.421
145 | CCGTCGGC | 0.329
146 | CAGCCGGG | 0.237
147 | CGATCCCG | 0.342
148 | CGGAAATA | 0.429
149 | GGGAAGTA | 0.184
150 | ATGTAAAG | -0.162

Row | Sequence | PBM E-score
151 | CGGGTAAC | 0.393
152 | CAGTCGGA | 0.316
153 | GCGGCTAA | 0.287
154 | CCCCGGGA | 0.307
155 | AAGCTGAT | 0.104
156 | GTCGGTAA | 0.333
157 | AGCTCGTA | -0.189
158 | ATTCTTTC | -0.0171
159 | ACGGACGC | -0.0449
160 | TACCCCGA | 0.342
161 | GATTCCGA | 0.444
162 | TCGCGGAA | 0.315
163 | CATCCGAC | 0.455
164 | ATTTAAAT | -0.101
165 | AAACCGAA | 0.259
166 | GCGCGGAA | 0.338
167 | CACCCCAC | 0.0245
168 | CGATCGCC | 0.0955
169 | GTGATGGA | -0.00596
170 | GACGGAGA | 0.187
171 | AAATCTAT | -0.00166
172 | AATGCGAA | 0.0466

— the supplement of paper PMC3334620
